Shh pathway inh – Sonic Hedgehog pathway inhibition | 22,000 compounds, 2.1% hits | inhibition, % (concentration not given with the values) | AID 2313 | Shh-LIGHT2 Gli-luciferase reporter, 30 h;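 active means mean inhibition across valid replicates above about 65%, limit read from the data; inconclusive means mean under the limit, yet half or more replicates past it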;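 further: pathway switched on by Shh-conditioned medium diluted 1 in 25 in low serum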
NOMO-1 viab – STK33 inhibitor candidate reducing NOMO-1 cell viability; NOMO-1 AML viability, CellTiter-Glo luminescence, 72 h; inhibition, % (no concentration beside the values); 37,000 compounds, 7.5% hits; AID 2330; in the data active means inhibition above about 80%; inconclusive means no clear call, values can overlap the other calls
PD-1 reverse act – reversal of PD-1 mediated T-cell inhibition; primary human CD4 T cells, PD-L1 beads, CellTiter-Glo 96 h; AID 2316; 29,000 tested, under 10 active; activation, % (concentration not given with the values); call rule not given here;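 further: 0% = median vehicle wells and 100% = positive control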
MITF inhib – MITF inhibition | AID 2240 | inhibition, % (concentration not given with the values) | TRPM1 promoter luciferase, luminescence, 24 h | 37,000 compounds, 0.28% hits; in the data active means inhibition above about 85%; inconclusive means no clear call, values can overlap the other calls; inactive means below about 68%;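 further: human melanocyte line stably carrying TRPM1 promoter luciferase reporter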
The depositor's hits bear a star; u = inconclusive; x = no result given; ! = not active in a repeat. The list is not random: actives were taken first. Their share in the collection is about 7.9%.

SMILES | Shh pathway inh | NOMO-1 viab | PD-1 reverse act | MITF inhib
C[C@@H]1CN([C@H](C)CO)C(=O)c2cccc(NC(=O)Nc3ccc4c(c3)OCO4)c2O[C@H]1CN(C)Cc1ccc(Cl)c(Cl)c1 | -3.7 | 87.1* | -3.6 | 12.2
C[C@H](CO)N1C[C@H](C)[C@H](CN(C)Cc2ccc(Cl)c(Cl)c2)Oc2ccc(NC(=O)c3ccncc3)cc2C1=O | 85.7* | 21.9 | -2.2 | 14.7
COc1cc(SC)ccc1C(=O)NC1CC1 | 36.5 | 25.2 | 3.7 | -1.0
C[C@@H]1CCCCO[C@H](CN(C)S(=O)(=O)c2cccs2)[C@@H](C)CN([C@H](C)CO)C(=O)c2cc(NC(=O)Nc3ccc(C(F)(F)F)cc3)ccc2O1 | -36.3 | 90.1* | -3.3 | 9.9
C[C@@H]1CN([C@H](C)CO)C(=O)Cc2cc(NS(=O)(=O)c3ccc(Cl)cc3)ccc2O[C@@H]1CN(C)Cc1ccc(Cl)c(Cl)c1 | 25.6 | 116.7* | -3.4 | -3.0
Cc1nn(Cc2cccc(C(=O)Nc3ccccc3F)c2)c(C)c1Cl | x | -2.0 | 1.8 | -44.8
COCCNC(=S)Nc1nc(OC)cc(OC)n1 | x | 15.3 | 0.1 | -11.4
O=C1C=CC(=O)c2c(O)c(Cl)c(Cl)c(O)c21 | 44.4 | 98.0* | -40.8 | 60.4
O=C(CC1NC2CCCCC2NC1=O)Nc1ccc([N+](=O)[O-])cc1 (stereo unspecified) | x | 0.7 | 1.9 | -7.4
COc1ccc(S(=O)(=O)Nc2cccc3c2O[C@H](CN(C)Cc2ccc(C(=O)Nc4ccccc4N)cc2)[C@H](C)CN([C@@H](C)CO)C3=O)cc1 | x | 127.2* | -2.1 | 16.2
CC(=O)O[C@H]1C(=O)[C@@]2(C)[C@H]([C@H](OC(=O)c3ccccc3)[C@]3(O)C[C@H](OC(=O)[C@H](O)[C@@H](NC(=O)c4ccccc4)c4ccccc4)C(C)=C1C3(C)C)[C@]1(OC(C)=O)CO[C@@H]1C[C@@H]2O | -29.3 | 141.1* | -2.6 | 25.5
Cc1ccc(OCC(=O)Nc2ccc3oc(-c4c(F)c(F)c(F)c(F)c4F)nc3c2)cc1 | x | -12.0 | x | -5.4
CC(C)(C)c1ccc(CSCC(=O)Nc2ccccc2C#N)cc1 | -99.7 | 35.6 | 0.5 | 10.3
C[C@H]1CN([C@@H](C)CO)C(=O)Cc2cc(NC(=O)NC3CCCCC3)ccc2O[C@H]1CN(C)Cc1ccc(-c2ccccc2)cc1 | 36.5 | 113.8* | -8.3 | 25.3
c1ccc(-c2cnc3nonc3n2)cc1 | 82.4* | 114.5* | -5.0 | 79.8
CCc1cc2c(SCC(=O)Nc3cccc(C)c3)ncnc2s1 | x | 36.9 | -0.1 | -6.1
CS(=O)(=O)N(CC(=O)NC1CCCCC1)c1ccc(F)cc1 | x | 32.5 | 0.0 | -12.9
Cc1nc(SCC(=O)c2cc3ccccc3oc2=O)c(C#N)c(C)c1C | x | 109.8* | x | -42.3
COc1ccc(OC)c(NC(=O)CSc2nnnn2-c2ccccc2)c1 | x | 10.3 | -2.2 | 0.2
CCc1ccc(CN2CCN(Cc3ccc4c(c3)OCO4)CC2)cc1 | 32.4 | 32.3 | 0.4 | 25.0
COc1cc([C@@H]2c3cc4c(cc3C(OC3O[C@@H]5COC(C)O[C@H]5[C@H](O)[C@H]3O)C3COC(=O)[C@@H]32)OCO4)cc(OC)c1O (stereo partly specified) | 30.8 | 101.3* | x | 37.6
C[C@@H]1O[C@@H](O[C@H]2[C@H](O[C@H]3CC[C@@]4(C)C(CC[C@]5(C)C4CC=C4C6CC(C)(C)CC[C@]6(C(=O)O[C@@H]6O[C@H](CO[C@@H]7O[C@H](CO)[C@@H](O[C@@H]8O[C@@H](C)[C@H](O)[C@@H](O)[C@H]8O)[C@H](O)[C@H]7O)[C@@H](O)[C@H](O)[C@H]6O)CC[C@]45C)[C@]3(C)CO)OC[C@H](O)[C@@H]2O)[C@H](O)[C@H](O)[C@H]1O (stereo partly specified) | -7.7 | x | x | x
C[C@H]1CN([C@@H](C)CO)C(=O)c2cc(NC(=O)Nc3ccc(C(F)(F)F)cc3)ccc2O[C@H]1CN(C)Cc1ccc(C(=O)O)cc1 | x | 8.3 | 3.4 | -0.2
Nc1cc(-c2ccccc2)ccc1O | x | 63.0 | -0.6 | -1.1
CN1CCN(CC(=O)N2N=C(c3c(-c4ccccc4)c4cc(Cl)ccc4[nH]c3=O)CC2c2ccccc2)CC1 (stereo unspecified) | x | 124.3* | -11.7 | 1.0
SMILES | Shh pathway inh | NOMO-1 viab | PD-1 reverse act | MITF inhib
C[C@H]1CN([C@@H](C)CO)C(=O)c2cccc(NC(=O)CCCCCC(=O)Nc3ccccc3N)c2O[C@@H]1CN(C)CC1CC1 | x | 119.7* | -1.3 | 40.6
OCCN1CCN(CCCN2c3ccccc3Sc3ccc(C(F)(F)F)cc32)CC1 | u | 118.5*! | x | 17.3
NC(N)=NN=Cc1c(Cl)cccc1Cl | 65.3* | 60.5 | x | 0.1
O=c1cc(-c2ccccc2)nc2cc(-c3ccccc3)[nH]n12 | -240.9 | 106.9* | -1.7 | -25.9
Cn1c(SCC(=O)Nc2ccc(Oc3ccccc3)cc2)nnc1-c1cccs1 | x | 9.2 | 1.2 | 14.0
CC(=O)OC[C@]12[C@H](OC(C)=O)[C@H](OC(C)=O)[C@@H]3[C@@H](OC(C)=O)[C@@]14O[C@@]3(C)COC(=O)c1ncccc1CC[C@H](C)C(=O)O[C@@H]([C@H](O)[C@@H]2OC(=O)c1ccccc1)[C@]4(C)O | 32.6 | 117.1* | -6.4 | 50.0
O=c1cc(CSc2n[nH]c(-c3cccs3)n2)c2ccc(O)cc2o1 | -12.1 | 15.1 | -0.5 | -9.4
Cc1ccc(CC(=S)N2CCOCC2)cn1 | x | 34.2 | 0.3 | 8.5
C[C@@H]1CN([C@@H](C)CO)C(=O)c2cccc(NC(=O)Nc3ccc(C(F)(F)F)cc3)c2O[C@H]1CN(C)Cc1ccccc1 | -6.1 | 103.0* | -6.9 | 51.7
Cc1ccc(S(=O)(=O)N(C)C[C@@H]2Oc3c(NC(=O)Nc4ccc(F)cc4)cccc3C(=O)N([C@H](C)CO)C[C@@H]2C)cc1 | 116.6* | 82.2* | x | 54.6
CC1(C)N=C(NS(=O)(=O)c2cc(C(F)(F)F)cc(C(F)(F)F)c2)N(c2ccccc2)O1 | 100.8* | 14.2 | -1.3 | 49.2
C[C@H]1CN([C@@H](C)CO)C(=O)c2cccc(NS(C)(=O)=O)c2O[C@@H]1CN(C)Cc1ccc(C(=O)Nc2ccccc2N)cc1 | x | 11.5 | -0.5 | 2.9
C[C@H]1CN([C@@H](C)CO)C(=O)c2cc(NC(=O)Nc3ccc(C(F)(F)F)cc3)ccc2O[C@H]1CN(C)Cc1ccncc1 | 42.6 | 102.2* | 2.4 | 35.5
Cc1nn(Cc2cccc(C(=O)NC(=O)Nc3ccc(Cl)cc3)c2)c(C)c1Br | 14.4 | 106.9* | 2.5 | 1.4
C[C@H]1CN([C@@H](C)CO)C(=O)c2cccc(NC(=O)c3ccc(-c4nccs4)cc3)c2O[C@H]1CN(C)Cc1ccc(C(=O)Nc2ccccc2N)cc1 | x | 101.3* | -2.4 | -0.9
N#Cc1ccccc1NC(=O)CSc1ccccn1 | -24.3 | 27.5 | 0.1 | -28.5
C[C@@H]1CN([C@@H](C)CO)C(=O)c2cccc(NS(=O)(=O)c3ccc(F)cc3)c2O[C@@H]1CN(C)Cc1ccc(C(=O)Nc2ccccc2N)cc1 | x | 128.7* | 0.6 | 14.6
COc1ccc(S(=O)(=O)N(C)CC(=O)Nc2cc(Cl)cc(Cl)c2)cc1 | x | 24.0 | 2.8 | 0.3
CCOC(=O)c1cc(NC(=O)CSc2nc3ccccc3s2)ccc1Cl | x | -4.4 | 0.8 | 17.8
C[C@H]1CN([C@@H](C)CO)C(=O)c2cc(NC(=O)Nc3cccc4ccccc34)ccc2O[C@@H]1CN(C)Cc1ccc(Cl)c(Cl)c1 | -0.4 | 109.0* | -3.2 | 24.6
C[C@H](CO)N1C[C@H](C)[C@@H](CN(C)Cc2ccc3c(c2)OCO3)Oc2ccc(NC(=O)CCCCCC(=O)Nc3ccccc3N)cc2C1=O | x | -18.7 | 1.2 | -3.8
C[C@H]1CN([C@@H](C)CO)C(=O)c2cccc(NC(=O)Nc3ccc(C(F)(F)F)cc3)c2O[C@@H]1CN(C)S(=O)(=O)c1cccs1 | -5.6 | 49.1 | 0.8 | -1.6

Source: PubChem
